# Shown are actives, neighbours in structure and some others; about 4.2% of the full set was active somewhere.
# NALP1 yeast inh: inhibitors of NALP1 inflammasome in yeast; S. cerevisiae NALP1/ASC/caspase-1 growth, X-gal OD620, 72 h; inhibition, % at 10 µM; actives 0.61% (n = 280,000); in the data active means inhibition mostly above about 24%, no sharp cut-off; inactive means mostly below about 32%
# TIM10 inh: TIM10 yeast growth inhibition; S. cerevisiae TIM10 strain growth, BacTiter-Glo luminescence, 24 h; inhibition, % at 10 µM; actives 1.4% (n = 330,000); AID 463195;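 active means inhibition of 40% or more at the single tested concentration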;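 further: wild-type TIM10 isogenic control strain grown at permissive 25 °C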
# tim10-1 inh: tim10-1 yeast growth inhibition; AID 463190; inhibition, % at 20 µM; S. cerevisiae tim10-1 ts strain growth, BacTiter-Glo, 24 h; actives 2.2% (n = 330,000);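 active means inhibition of at least 40%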;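 further: mutant grown at 25 °C; 0% = DMSO wells with yeast and 100% = wells holding no yeast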
# NALP3 yeast inh: inhibitors of NALP3 inflammasome in yeast; actives 0.39% (n = 330,000); inhibition, % at 10 µM; Yeast reconstituted NLRP3/ASC/caspase-1, beta-gal luminescence, 24 h;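 active means inhibition of 50% or more; inactive means inhibition below 50%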;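 further: plate controls were induced DMSO wells for no effect and uninduced yeast grown without galactose for full effect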
# V-ATPase pH: regulators of yeast V-ATPase proton transport | S. cerevisiae, pHLuorin cytosolic pH fluorescence | actives 0.37% (n = 350,000) | response, % at 10 µM; in the data active means response mostly above about 7.3%, no sharp cut-off; inactive means mostly below about 5.4%; further: actives read high
# tim23-1 inh: inhibits growth of tim23-1 mutant yeast | S. cerevisiae tim23-1 growth, BacTiter-Glo luminescence, 24 h | inhibition, % at 20 µM | actives 1.3% (n = 330,000);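 active means growth inhibition of the mutant yeast at or above 50%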;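 further: temperature-sensitive mutant grown at 25 °C; plate controls were DMSO-treated mutant yeast for no effect and medium wells lacking yeast for full effect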
# tim10-1 confirm: tim10-1 yeast growth inhibition, confirmed; shares compounds with tim10-1 inh; S. cerevisiae tim10-1 ts strain growth, BacTiter-Glo, 24 h; inhibition, % at 20 µM; actives 56% (n = 7,400); AID 463213;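 active means inhibition of yeast growth at or above a set limit in either of two repeat tests at 20 µM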;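 further: tim10-1 mutant grown at permissive 25 °C to find synthetic lethal compounds; 0% = DMSO yeast wells and 100% = medium wells without yeast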
# * = called active by the depositor; · = not tested or not shown.
SMILES,NALP1 yeast inh,TIM10 inh,tim10-1 inh,NALP3 yeast inh,V-ATPase pH,tim23-1 inh,tim10-1 confirm
COc1ccc(C2C=C(C34CC5CC(CC(C5)C3)C4)NC(=S)N2)cc1OC (configuration not stated),12,8,56*,-4,0,40,17
Cc1ccccc1NC(=S)Nc1ccccn1,20,13,47*,18,3,35,-5
COc1ccc(-n2c(C)nc3c(cnn3-c3ccc(C)cc3)c2=O)cc1,-4,25,28,9,3,19,·
CCCCCCCCCCCCC/C=C/[C@@H](O)[C@@H](N)CO,·,22,44*,34,2,35,1
Cn1c(-c2ccccc2O)cc2ccccc21,16,25,48*,12,-4,39,29*
COc1ccc(-n2ncc3c(N4CCC(C)CC4)ncnc32)cc1,18,8,29,14,5,27,·
O=C1c2ccccc2C(=O)N1N(c1ccccc1)c1ccccc1,·,·,·,·,-4,·,·
CSc1nnc(-c2cccc(NC(=S)NN)c2)o1,6,34,49*,18,0,5,9
O=[N+]([O-])c1c(C(Cl)Cl)nn(-c2ccccc2)c1N1CCOCC1,-3,29,44*,-12,4,44,35*
COc1cc(-c2nn3c(-c4ccco4)nnc3s2)cc(OC)c1OC,4,·,·,·,·,·,·
O=C(/C=C/c1cccc([N+](=O)[O-])c1)NCCSCc1ccc(Cl)cc1,32,25,45*,12,-2,28,22
Cc1ccccc1C(=O)NNC(=O)CSc1nc(-c2ccccc2)cc(=O)[nH]1,4,5,-7,8,0,2,·
CC(C)C(c1nnnn1C1CCCCC1)N1CCCc2ccccc21 (configuration not stated),2,26,44*,-12,-4,18,29
O=C(c1ccccc1Cl)N(Cc1ccc(Br)cc1)N1C(=O)CCCC1=O,5,7,12,-12,-2,17,·
O=C(N/N=C/c1ccc[nH]1)c1cc(-c2ccc(Cl)cc2)nc2ccccc12,2,35,56*,4,-4,37,51*
COc1ccc(-c2cc3cccc(OC)c3oc2=O)cc1,15,8,25,34,-2,28,·
Cc1ccc(CNC(=O)c2nnn(-c3cccc(C)c3)c2N)cc1,2,-9,2,35,-1,15,·
O=C(CSc1ncnc2sc3c(c12)CCCCC3)NCc1ccco1,2,27,47*,16,-6,40,34*
Cc1ccc(C)c(CNc2ccc(S(=O)(=O)N3CCCCC3)cc2)c1,·,25,24,44,5,24,·
CC1(C)CC(NS(=O)(=O)c2ccc(S(N)(=O)=O)cc2)CC(C)(C)N1,25,9,16,12,3,6,·
Cc1ccc(CN=C2Nc3ccccc3CS2)cc1,1,19,20,15,1,12,·
COc1ccc(Br)cc1[C@H]1[C@@H]2C=CCC[C@@]2(C)C(=O)N1Cc1ccccc1,-1,7,44*,-5,-17,6,37*
O=C(NCc1ccccc1)c1nc(-c2cccs2)no1,7,5,40*,12,-2,12,38*
COc1ccc(CNC(=O)C2CCN(S(=O)(=O)c3ccc4c(c3)CC(C)N4C(=O)C3CC3)CC2)cc1 (configuration not stated),13,14,40,15,0,38,31*
CCCCCCCCCCOC(=O)Cn1c(COc2ccccc2OC)[n+](C)c2ccccc21,37*,33,46*,25,1,23,65*
SMILES,NALP1 yeast inh,TIM10 inh,tim10-1 inh,NALP3 yeast inh,V-ATPase pH,tim23-1 inh,tim10-1 confirm
CCc1cc(/C(Cc2ccccn2)=N\Nc2ccccc2)c(O)cc1O,-2,11,37,4,-2,22,·
Fc1ccc(Cc2nnc(-c3cccs3)o2)cc1,-91,5,2,6,-2,4,·
Cc1cccc(N(O)C(=O)Nc2cccc(Cl)c2)c1,-1,34,18,6,2,42,·
Cc1ccn2c(Nc3ccc4c(c3)OCO4)c(-c3ccc(O)cc3)nc2c1,27,19,21,6,-2,23,·
COc1ccc(NC(=O)C(C)Sc2nnc(C3CC3)n2C2CC2)cc1 (configuration not stated),·,8,4,-10,0,4,·
O=C(Nc1nncs1)c1cccc(S(=O)(=O)N2CCc3ccccc32)c1,10,-9,2,7,0,10,·
Cn1c(=O)c(-c2ccccc2)cc2ccccc21,·,·,·,·,8,·,·
N=c1c2c(-c3ccccc3)c(-c3ccccc3)n(Cc3ccco3)c2ncn1CCO,14,32,43*,7,-3,36,28
O=C(NCc1cc([N+](=O)[O-])ccc1O)c1cccc(NS(=O)(=O)c2ccccc2)c1,-4,-8,-4,4,-2,-16,·
Cc1ccc(N(C(=O)CNC(=O)c2ccco2)C(C(=O)NC2CCCC2)c2cccnc2)c(C)c1 (configuration not stated),-8,12,-23,7,3,-1,·
O=C(O)c1ccc(/C=N/NC(=O)c2ccc3c(c2)OCCO3)cc1,3,14,-2,0,1,20,·
O=C(NNc1nc2ccccc2s1)c1ccccc1F,1,38,47*,21,-5,26,28
CSc1ccccc1NC(=S)N/N=C/c1cccn1Cc1ccc(F)cc1,-8,23,44*,19,10,12,30
CCCc1ccc2oc(C(=O)N3CCC(C(N)=O)(N4CCCCC4)CC3)c(C)c2c1,10,22,42*,-1,-10,42,27
O=C(C1CCCO1)N1CCN(S(=O)(=O)c2ccc(Cl)cc2)CC1 (configuration not stated),1,1,6,23,3,-2,·
CCOC(=O)c1nnc(-c2ccc(C)cc2)nc1Oc1ccc(Cl)cc1Cl,2,17,50*,25,6,43,31*
COc1cccc(CNC(=O)CN2C(=O)CSc3ccc(S(=O)(=O)N4CCCCC4)cc32)c1,8,-6,8,4,-3,-6,·

# Screening data as filed in PubChem.
